Reference: PubChem BioAssay (Tox21)
Values without a mark were called inactive. Results filed as inconclusive are left out. A call without a number means that no potency is given here. Active and inactive are the calls of the source. Unless noted, calls follow the shape of the dose curve; as a rule, active = well fitted curve in the direction sought with a large enough effect in the repeat runs; inconclusive = weak or mixed curves; inactive = no such curve, though single readings can be large; an effect the other way counts as inactive or inconclusive.

What was measured:
[1] = target: Thyrotropin receptor (Homo sapiens) (UniProt P16473); assay: qHTS assay to identify small molecule antagonists of the thyroid stimulating hormone receptor (TSHR) signaling pathway (AID 1259385; calls by dose curve; also: nearly all actives have a fitted effect of over 20% in size)
Summary of the method: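 Antagonist mode: compound-treated TSHR-expressing HEK293 cells were stimulated with 1.5 ng/mL TSH (final) in presence of Ro20-1724 for 30 min at RT. HTRF cAMP detection after 1 h; each compound tested at 15 concentrations, triplicate.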

[2] = qHTS assay to identify small molecule agonists of the estrogen receptor alpha (ER-alpha) signaling pathway in the presence of an antagonist - cell viability counter screen (AID 1259386);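 also: series mostly up to about 92 µM; cells exposed to compounds for 22 h at 37 °C before the viability read; nearly all actives have a fitted effect of over 30% in size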
Summary of the method: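 ICI-182,780 at 10.0nM final accompanies the compound titration (15 concentrations, 22hr, 37C) on VM7Luc4E2 cells. The CellTiter-Fluor fluorescence readout runs in the same wells as the luciferase assay.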

[3] = target: Progesterone receptor (Homo sapiens) (UniProt P06401); assay: qHTS assay to identify small molecule agonists of the progesterone receptor (PR) signaling pathway (AID 1346784; calls by dose curve; also: nearly all actives have a fitted effect of over 30% in size)
Summary of the method: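 Beta-lactamase reporter read-out: after 16 hr compound treatment at 37C and a further 2 hr at room temperature with LiveBLAzer B/G FRET substrate, fluorescence was measured in PR-UAS-bla HEK 293T cells grown in 2% charcoal-stripped serum.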

[4] = target: Progesterone receptor (Homo sapiens) (UniProt P06401); assay: qHTS assay to identify small molecule antagonists of the progesterone receptor (PR) signaling pathway (AID 1346795; active = well fitted inhibition curve with a large enough effect in the signal ratio in the repeat runs, not every such curve was filed as active; the % refers to the signal ratio; also: potency is read from the fitted curve at half-maximal effect)
Summary of the method: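 Read-out is fluorescence from the LiveBLAzer B/G FRET substrate, cleaved by a UAS-controlled beta-lactamase in PR-UAS-bla HEK293T cells after 16 hr exposure to compound plus 1 nM promegestone (final), followed by 2 hr at room temperature.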

[5] = qHTS assay to identify small molecule antagonists of the progesterone receptor (PR) signaling pathway - cell viability counter screen (AID 1346798);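 also: HEK293T PR-UAS-bla cells stimulated with the agonist R5020; series mostly up to about 92 µM; nearly all actives have a fitted effect of over 50% in size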
Summary of the method: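 HEK293T PR-UAS-bla, 2% charcoal-stripped FBS; 4 hr pre-plate; cpd + R5020, 16 h 37C; LiveBLAzer read first; then CellTiter-Glo 30 min RT, luminescence.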

[6] = qHTS assay to identify small molecule agonists of the progesterone receptor (PR) signaling pathway - cell viability counter screen (AID 1346799; calls by dose curve; also: nearly all actives have a fitted effect of over 45% in size)
Summary of the method: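 Luminescence from CellTiter-Glo, added after the beta-lactamase FRET read in the same wells, gave cytotoxicity in PR-UAS-bla HEK293T cells treated with compounds for 16 hr at 37C.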

[7] = qHTS assay to identify small molecule antagonists of the TGF-beta/Smad signaling pathway - cell viability counter screen (AID 1346824); also: nearly all actives have a fitted effect of over 50% in size
Summary of the method: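 Cytotoxicity counter-screen run in the same wells as the beta-lactamase Smad reporter read: CellTiter-Glo luminescence after 30 min at room temperature. HEK 293T SBE-bla cells had 5 hr compound exposure at 37 C with TGF-beta1 (0.25 ng/mL stock).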

[8] = qHTS assay to identify small molecule agonists of the TGF-beta/Smad signaling pathway - cell viability counter screen (AID 1346829); also: nearly all actives have a fitted effect of over 45% in size; also: potency is read from the fitted curve at half-maximal effect
Summary of the method: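 Here the cytotoxicity of library compounds is measured in SBE-bla HEK 293T cells treated for 5 hr, using CellTiter-Glo added to wells already read for the beta-lactamase reporter.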

[9] = qHTS assay to identify small molecule agonists of the TGF-beta/Smad signaling pathway (AID 1346859; active = well fitted activation curve with a large enough effect in the signal ratio in the repeat runs, not every such curve was filed as active; the % refers to the signal ratio; also: series mostly up to about 77 µM)
Summary of the method: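 SBE-bla HEK 293T, 4,000 cells/well, plated o/n; cpd in DMSO, 5 hr, 37 C/5% CO2; B/G FRET substrate 2 hr RT; ex 405, em 460/530 nm.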

[10] = Human pregnane X receptor (PXR) small molecule agonists, qHTS cell viability counter screen (AID 1346977); also: nearly all actives have a fitted effect of over 50% in size
Summary of the method: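 PXR-Luc HepG2, 2,000 cells/well, 5% charcoal-stripped FBS; 5hr settle; cpd 24hr, 37C/5% CO2; CellTiter-Fluor at 23hr, read 1hr later (fluorescence).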

[11] = Caspase-3/7 induction in HepG2 cells by small molecules, qHTS assay (AID 1346978); also: nearly all actives have a fitted effect of over 15% in size
Summary of the method: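 Caspase-3/7 induction was measured by Caspase-Glo 3/7 luminescence (30 min, room temperature) after a 17 hr compound exposure of wild-type HepG2 cells seeded at 2,000 per well and pre-incubated 5 hr.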

[12] = Caspase-3/7 induction in CHO-K1 cells by small molecules, qHTS cell viability counter screen (AID 1346979); also: nearly all actives have a fitted effect of over 35% in size
Summary of the method: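 Cells (CHO-K1, wild type) are plated at 1,500 per well and incubated 5hr. Test compounds in DMSO are then pinned in, followed by 16hr at 37C and 5% CO2. Viability is read by CellTiter-Fluor fluorescence after 1hr.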

[13] = Caspase-3/7 induction in CHO-K1 cells by small molecules, qHTS assay (AID 1346980); also: nearly all actives have a fitted effect of over 15% in size
Summary of the method: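 Luminescent Caspase-Glo 3/7 read (30min, room temperature) quantified apoptosis induction. Cells were wild-type CHO-K1, treated with compound for 17hr at 37 C and 5% CO2.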

[14] = Caspase-3/7 induction in HepG2 cells by small molecules, qHTS cell viability counter screen (AID 1346981); also: series mostly up to about 92 µM; nearly all actives have a fitted effect of over 30% in size
Summary of the method: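 Multiplexed with the caspase-3/7 assay: HepG2 cells, 16 hr compound treatment, CellTiter-Fluor viability detection by fluorescence.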

[15] = target: Nuclear receptor subfamily 1 group I member 2 (Homo sapiens) (UniProt O75469); assay: Human pregnane X receptor (PXR) small molecule agonists, qHTS assay (AID 1346982); also: nearly all actives have a fitted effect of over 35% in size; also: potency is read from the fitted curve at half-maximal effect
Summary of the method: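 We seeded PXR-Luc HepG2 cells in assay medium containing 5% charcoal-stripped FBS, added compounds 5 hr later, incubated 24 hr, and read luminescence with ONE-Glo reagent.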

[16] = target: Nuclear receptor subfamily 1 group I member 2 (Rattus norvegicus) (UniProt Q9R1A7); assay: Rat pregnane X receptor (rPXR) activation by small molecules, qHTS assay (AID 1346983); conditions: rPXR luciferase reporter cells, One-Glo luminescence, 24 h; max activation: active compounds read high; also: nearly all actives have a fitted effect of over 20% in size
Summary of the method: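 Luminescent readout (One-Glo luciferase, 30 min room temperature) followed 24 hr compound treatment at 37 C of rPXR cells plated 2,000 per well and preincubated 5hr; qHTS format with compounds delivered in DMSO.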

[17] = target: Nuclear receptor subfamily 1 group I member 2 (Homo sapiens) (UniProt O75469); assay: CYP3A4 induction through human pregnane X receptor (PXR) by small molecules, qHTS assay (AID 1346984); also: nearly all actives have a fitted effect of over 40% in size
Summary of the method: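 qHTS, concentration-response format: HepG2 DPX-2 line, PXR/CYP3A4-luc. Exposure 24 h, 37C. Substrate Luciferin-IPA 3uM final, 3 h. Detection One-Glo, 30 min RT.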

[18] = target: Cytochrome P450 2D6 (Homo sapiens) (UniProt P10635); assay: Cytochrome P450 Family 2 Subfamily D Member 6 (CYP2D6) small molecule antagonists: luciferase reporter qHTS assay (AID 1671196); also: nearly all actives have a fitted effect of over 50% in size; also: potency is read from the fitted curve at half-maximal effect
Summary of the method: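 Luminescence (RLU), read 20 min after detection reagent, indicated CYP2D6 conversion of proluciferin to luciferin during a 1 h NADPH-dependent reaction at room temperature.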

[19] = target: Thyrotropin-releasing hormone receptor (Homo sapiens) (UniProt P34981); assay: qHTS assay to identify small molecule antagonists of the thyrotropin-releasing hormone receptor (TRHR) signaling pathway (AID 1346877; active = well fitted inhibition curve with a large enough effect in the repeat runs, not every such curve was filed as active; also: series mostly up to about 51 µM)
Summary of the method: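 Screening used HEK293 cells engineered with TRHR, with a brief 5 min room-temperature compound exposure preceding addition of TRH to 1 nM. The read-out was kinetic calcium-dye fluorescence, concentration-response from 15 doses in triplicate.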

[20] = target: Thyrotropin-releasing hormone receptor (Homo sapiens) (UniProt P34981); assay: qHTS assay to identify small molecule agonists of the thyrotropin-releasing hormone receptor (TRHR) signaling pathway (AID 1346891; calls by dose curve; also: series mostly up to about 58 µM)
Summary of the method: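 Intracellular calcium rise, read as fluorescence every second for 3 min, served as the agonist signal in dye-loaded HEK293 cells expressing TRHR; each compound ran at 15 concentrations in triplicate.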

Chain of Thyrotropin-releasing hormone receptor (Homo sapiens) (P34981 whole entry, looked up): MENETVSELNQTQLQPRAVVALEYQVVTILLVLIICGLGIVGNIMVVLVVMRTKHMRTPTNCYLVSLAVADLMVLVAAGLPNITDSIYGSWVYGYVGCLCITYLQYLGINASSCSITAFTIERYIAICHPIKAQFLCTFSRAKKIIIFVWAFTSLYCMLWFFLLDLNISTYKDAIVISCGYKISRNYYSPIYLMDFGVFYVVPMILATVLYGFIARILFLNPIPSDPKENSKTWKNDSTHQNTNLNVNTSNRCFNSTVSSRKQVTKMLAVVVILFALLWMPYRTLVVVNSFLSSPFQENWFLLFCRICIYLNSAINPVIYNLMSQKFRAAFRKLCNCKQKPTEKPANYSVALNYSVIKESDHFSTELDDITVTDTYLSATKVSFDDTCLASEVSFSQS
Chain of Thyrotropin receptor (Homo sapiens) (P16473 whole entry, looked up): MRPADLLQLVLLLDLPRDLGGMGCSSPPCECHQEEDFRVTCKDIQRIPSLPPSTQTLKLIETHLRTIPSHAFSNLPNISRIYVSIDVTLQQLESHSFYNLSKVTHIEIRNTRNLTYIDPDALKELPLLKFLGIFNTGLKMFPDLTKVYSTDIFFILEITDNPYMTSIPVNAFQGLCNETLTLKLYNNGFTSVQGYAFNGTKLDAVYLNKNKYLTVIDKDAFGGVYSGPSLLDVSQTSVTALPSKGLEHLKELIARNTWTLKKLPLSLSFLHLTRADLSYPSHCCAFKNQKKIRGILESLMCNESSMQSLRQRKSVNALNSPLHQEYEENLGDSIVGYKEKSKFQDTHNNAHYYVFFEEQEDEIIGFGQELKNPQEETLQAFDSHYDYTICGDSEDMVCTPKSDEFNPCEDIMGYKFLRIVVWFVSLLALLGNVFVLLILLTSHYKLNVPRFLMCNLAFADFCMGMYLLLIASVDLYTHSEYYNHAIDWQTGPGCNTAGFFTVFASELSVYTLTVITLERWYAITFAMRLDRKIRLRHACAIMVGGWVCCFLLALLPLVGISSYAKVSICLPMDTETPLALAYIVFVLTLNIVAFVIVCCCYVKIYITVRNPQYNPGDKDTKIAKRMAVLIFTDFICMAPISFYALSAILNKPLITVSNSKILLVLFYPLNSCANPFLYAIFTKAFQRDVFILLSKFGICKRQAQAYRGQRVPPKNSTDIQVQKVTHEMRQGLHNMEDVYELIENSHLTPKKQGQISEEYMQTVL
Chain of Progesterone receptor (Homo sapiens) (P06401 whole entry, looked up): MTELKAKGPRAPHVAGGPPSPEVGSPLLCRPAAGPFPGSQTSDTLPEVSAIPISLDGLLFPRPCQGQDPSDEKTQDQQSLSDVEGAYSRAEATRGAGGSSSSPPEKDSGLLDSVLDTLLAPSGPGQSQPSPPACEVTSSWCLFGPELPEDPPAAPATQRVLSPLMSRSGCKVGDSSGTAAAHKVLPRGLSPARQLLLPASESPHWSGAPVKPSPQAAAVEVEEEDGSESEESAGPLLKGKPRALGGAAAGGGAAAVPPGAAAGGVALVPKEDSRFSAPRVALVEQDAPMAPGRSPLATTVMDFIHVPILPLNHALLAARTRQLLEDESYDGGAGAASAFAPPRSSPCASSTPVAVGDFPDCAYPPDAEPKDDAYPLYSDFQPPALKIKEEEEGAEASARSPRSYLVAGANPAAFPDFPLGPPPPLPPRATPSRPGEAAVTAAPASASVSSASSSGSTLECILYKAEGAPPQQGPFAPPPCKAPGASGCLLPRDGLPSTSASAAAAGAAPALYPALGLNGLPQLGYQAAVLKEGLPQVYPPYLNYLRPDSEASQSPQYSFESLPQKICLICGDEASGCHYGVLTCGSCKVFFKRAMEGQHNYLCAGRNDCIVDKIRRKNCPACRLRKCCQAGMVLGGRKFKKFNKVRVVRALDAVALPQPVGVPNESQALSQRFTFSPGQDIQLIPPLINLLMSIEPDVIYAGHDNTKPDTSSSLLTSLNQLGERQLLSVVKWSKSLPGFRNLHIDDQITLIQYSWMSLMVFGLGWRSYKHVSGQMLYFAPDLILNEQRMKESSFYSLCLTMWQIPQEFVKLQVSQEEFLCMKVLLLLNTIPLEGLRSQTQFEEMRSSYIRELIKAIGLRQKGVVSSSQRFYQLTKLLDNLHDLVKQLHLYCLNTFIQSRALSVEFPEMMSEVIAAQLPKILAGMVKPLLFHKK
Chain of Cytochrome P450 2D6 (Homo sapiens) (P10635 whole entry, looked up): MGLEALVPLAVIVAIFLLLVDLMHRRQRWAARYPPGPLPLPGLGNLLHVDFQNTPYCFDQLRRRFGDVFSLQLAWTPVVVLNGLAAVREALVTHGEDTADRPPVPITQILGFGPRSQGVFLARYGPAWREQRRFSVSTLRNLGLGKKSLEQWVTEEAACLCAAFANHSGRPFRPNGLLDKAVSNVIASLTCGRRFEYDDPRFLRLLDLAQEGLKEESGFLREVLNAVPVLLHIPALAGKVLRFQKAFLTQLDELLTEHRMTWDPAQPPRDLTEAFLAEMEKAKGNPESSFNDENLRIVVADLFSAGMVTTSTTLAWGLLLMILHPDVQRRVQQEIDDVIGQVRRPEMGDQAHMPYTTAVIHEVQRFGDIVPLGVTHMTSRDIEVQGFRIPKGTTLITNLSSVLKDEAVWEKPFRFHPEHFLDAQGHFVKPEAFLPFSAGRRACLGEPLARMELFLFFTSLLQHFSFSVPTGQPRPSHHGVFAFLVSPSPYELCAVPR
Chain of Nuclear receptor subfamily 1 group I member 2 (Homo sapiens) (O75469 whole entry, looked up): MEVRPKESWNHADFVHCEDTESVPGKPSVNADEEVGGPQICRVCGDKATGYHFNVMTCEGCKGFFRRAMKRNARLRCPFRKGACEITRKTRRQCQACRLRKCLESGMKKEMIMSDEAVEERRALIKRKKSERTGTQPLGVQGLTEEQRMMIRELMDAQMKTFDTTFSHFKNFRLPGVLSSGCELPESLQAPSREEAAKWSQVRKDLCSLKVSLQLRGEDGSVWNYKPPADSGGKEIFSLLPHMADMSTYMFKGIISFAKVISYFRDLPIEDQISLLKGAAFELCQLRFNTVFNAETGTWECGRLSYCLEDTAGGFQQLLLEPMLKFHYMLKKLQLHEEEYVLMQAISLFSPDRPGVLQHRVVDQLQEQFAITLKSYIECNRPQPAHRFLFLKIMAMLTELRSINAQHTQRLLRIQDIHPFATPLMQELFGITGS
Chain of Nuclear receptor subfamily 1 group I member 2 (Rattus norvegicus) (Q9R1A7 whole entry, looked up): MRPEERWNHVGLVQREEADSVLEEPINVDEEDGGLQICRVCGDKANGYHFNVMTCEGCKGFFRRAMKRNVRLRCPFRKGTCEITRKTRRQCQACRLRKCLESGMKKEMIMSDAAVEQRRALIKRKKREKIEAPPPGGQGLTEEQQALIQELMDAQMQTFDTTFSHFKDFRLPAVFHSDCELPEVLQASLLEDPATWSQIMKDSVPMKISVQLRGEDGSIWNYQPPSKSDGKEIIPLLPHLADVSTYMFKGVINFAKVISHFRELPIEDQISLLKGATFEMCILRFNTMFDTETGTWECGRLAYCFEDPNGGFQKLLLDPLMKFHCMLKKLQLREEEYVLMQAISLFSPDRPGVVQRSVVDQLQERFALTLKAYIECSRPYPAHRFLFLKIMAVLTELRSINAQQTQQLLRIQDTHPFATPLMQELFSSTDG

Row | Compound | Potency [1] | Potency [2] | Potency [3] | Potency [4] | Potency [5] | Potency [6] | outcome [7] | Potency [8] | Potency [9] | Potency [10] | Potency [11] | Potency [12] | outcome [13] | Potency [14] | Potency [15] | max activation [16] [%] | Potency [17] | Potency [18] | outcome [19] | outcome [20]
1 | O=C(O)CNC(=O)c1ccccc1I | inactive | inactive | inactive | inactive | inactive | inactive | inactive | inactive | inactive | inactive | inactive | inactive | inactive | inactive | inactive | 0.066 | inactive | inactive | – | –
2 | [Cl][Nd]([Cl])[Cl] | inactive | inactive | inactive | – | inactive | inactive | inactive | inactive | inactive | – | inactive | inactive | inactive | inactive | inactive | – | – | inactive | inactive | inactive
3 | CCCCCCOC(=O)CCCCC | inactive | inactive | inactive | inactive | – | inactive | inactive | inactive | inactive | inactive | inactive | inactive | – | inactive | inactive | – | – | inactive | inactive | inactive
4 | CCCC(=O)OC(=O)CCC | inactive | inactive | inactive | inactive | – | inactive | inactive | inactive | inactive | inactive | inactive | inactive | inactive | inactive | inactive | – | – | inactive | – | –
5 | CCCCOC(=O)CCCCC(=O)OCCCC | inactive | inactive | inactive | inactive | – | inactive | inactive | inactive | inactive | inactive | inactive | inactive | inactive | inactive | inactive | – | – | inactive | inactive | inactive
6 | O=C(c1ccccc1)c1ccc(O)cc1 | inactive | inactive | inactive | 43.8 µM (active) | inactive | – | inactive | – | inactive | – | inactive | – | – | inactive | 61.8 µM (active) | – | – | 40.4 µM (active) | inactive | inactive
7 | CC1CCC(C(C)CS)CC1S (stereo not given) | inactive | inactive | inactive | inactive | – | inactive | – | 54.9 µM (active) | – | inactive | inactive | inactive | inactive | inactive | inactive | – | – | inactive | inactive | inactive
